This is a sample that favours compounds with a hit; in the whole collection about 12% have one here.
G9a block = qHTS Assay for Inhibitors of Histone Lysine Methyltransferase G9a; actives 8.8% (n = 350,000); Potency, µM (titrated, usually from 102 µM), actives largely listed as inhibitors; G9a H3K9 monomethylation, AlphaScreen, 2 h; also: nearly all actives have a fitted effect of over 75% in size
Target sequence (Q96KQ7 913-1193 limits assumed): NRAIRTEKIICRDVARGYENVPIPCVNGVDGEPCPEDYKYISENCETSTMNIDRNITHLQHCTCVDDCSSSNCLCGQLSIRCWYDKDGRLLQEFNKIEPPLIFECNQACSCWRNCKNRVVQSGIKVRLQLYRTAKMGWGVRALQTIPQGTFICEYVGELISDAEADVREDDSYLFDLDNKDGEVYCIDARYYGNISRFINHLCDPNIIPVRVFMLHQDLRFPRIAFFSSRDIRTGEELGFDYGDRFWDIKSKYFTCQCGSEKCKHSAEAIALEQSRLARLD
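AlphaScreen detection with an anti-monomethyl H3K9 antibody quantified product after a 2 h room-temperature reaction containing 500 nM biotinylated H3K9 peptide, 20 µM SAM and 20 nM enzyme, which had been preincubated 15 min with compound.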
BAZ2B block = qHTS Assay for Inhibitors of BAZ2B. Bromodomain adjacent to zinc finger domain protein 2B (Homo sapiens), Q9UIF8. AlphaScreen BAZ2B-H3K14Ac peptide displacement. Potency, µM (series often up to 114 µM), most hits filed as inhibitors. actives 4.4% (n = 360,000); also: nearly all actives have a fitted effect of over 60% in size
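In this displacement format the biotinylated H3(5-23) peptide acetylated at Lys14 serves as ligand at 50 nM, with BAZ2B at 50 nM in PBS pH 7.4 containing 0.01% Tween-20. Donor and acceptor beads are 10 ug/mL final.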
JMJD2A Tudor inh = qHTS Assay for Inhibitors of JMJD2A-Tudor Domain | Potency, µM (titrated, usually from 114 µM), most hits filed as inhibitors | actives 4.4% (n = 390,000) | Lysine-specific demethylase 4A (Homo sapiens), O75164 | AlphaScreen JMJD2A-Tudor / H3K4me3 peptide binding; also: nearly all actives have a fitted effect of over 50% in size
PLK1 PBD inh = qHTS for Inhibitors of PLK1-PDB (polo-like kinase 1 - polo-box domain): Primary Screen; Potency, µM, usual class: inhibitors; actives 2.8% (n = 360,000); Plk1 PBD binding of FITC phosphopeptide, fluorescence polarization; Serine/threonine-protein kinase PLK1 (Homo sapiens), P53350; also: series mostly up to about 57 µM; nearly all actives have a fitted effect of over 65% in size
HP1b chromo inh = HTS for Inhibitors of HP1-beta Chromodomain Interactions with Methylated Histone Tails. Chromobox protein homolog 1 (Homo sapiens), P83916. AlphaScreen HP1-beta / biotin-H3K9me3 peptide binding. Potency, µM (doses to about 114 µM), usual class: inhibitors. actives 0.56% (n = 390,000); also: nearly all actives have a fitted effect of over 70% in size
Target sequence (P83916 whole entry, looked up): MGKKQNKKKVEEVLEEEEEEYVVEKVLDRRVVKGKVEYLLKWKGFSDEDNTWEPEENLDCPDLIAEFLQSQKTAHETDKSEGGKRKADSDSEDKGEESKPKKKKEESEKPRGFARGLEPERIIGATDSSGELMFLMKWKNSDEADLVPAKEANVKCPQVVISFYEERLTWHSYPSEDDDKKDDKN
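HP1-beta protein (50 nM final) preincubated 30 min at room temperature with biotinylated H3(1-18)K9me3 peptide (50 nM) in PBS pH 7.4, 0.01% Tween-20, then compound added for 30 min. AlphaScreen streptavidin donor/nickel chelate acceptor beads (10 ug/mL final), 30 min dark, luminescence read.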
Sfp inh = qHTS Assay for Inhibitors of Bacillus subtilis Sfp phosphopantetheinyl transferase (PPTase); AID 1490, 2009; Potency, µM, usual class: inhibitors; 4'-phosphopantetheinyl transferase ffp (Bacillus subtilis), Q9F4F7; Biochemical Sfp PPTase activity, qHTS; actives 3.5% (n = 310,000);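 also: the enzyme is Sfp with the accession as filed and its product quenches rhodamine fluorescence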
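With Hepes-Na pH 7.6 buffer containing 10 mM MgCl2, Sfp (15 nM) modified BHQ-2-YbbR (12.5 uM) using rhodamine-CoA (5 uM). Two reads 30 minutes apart at 525/598 nm yielded each well's rate.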
Numbers stand for hits; . = inactive; ? = inconclusive; / = not tested or not shown; [ ] = remark or other dose. Calls follow the shape of the dose curve; as a rule, active = well fitted curve in the direction sought with a large enough effect; inconclusive = small, poorly fitted or top-dose-only effect, or another doubt; inactive = no such curve, though single readings can be large; an effect the other way counts as inactive or inconclusive.

SMILES	G9a block	BAZ2B block	JMJD2A Tudor inh	PLK1 PBD inh	HP1b chromo inh	Sfp inh
CN(C)[C@@H]1C(=O)C(C(N)=O)=C(O)[C@]2(O)C(=O)C3=C(O)c4c(O)cccc4[C@@](C)(O)[C@H]3[C@H](O)[C@@H]12	5µM	/	/	/	/	.
CCOc1ccc(CN(CCc2ccc3c(c2)OCO3)Cc2cccc(OC)c2)cc1	2.24µM	31.6µM	6.31µM	/	?	/
O=C1NCN(c2ccccc2)C12CCN(C(c1cccc3ccccc13)c1nnnn1-c1ccc3c(c1)OCCO3)CC2 (stereo not given)	/	/	/	.	/	/
O=C(NC1(C(F)(F)F)Oc2ccccc2O1)N1CCC2(CC1)OCCO2	1.78µM	.	44.7µM	.	?	.
O=C1NC(=O)N(C2CCCCC2)C(=O)C1C1c2ccccc2C(=O)N1Cc1ccccc1 (stereo not given)	56.2µM	.	.	.	.	.
Cc1ccccc1N1C(=O)CC(=O)NC1=O	45µM	.	.	.	.	56µM
Nc1ccccc1C(=O)OCC(=O)N1CCc2ccccc21	.	.	.	.	.	.
S=P(NCCNP(=S)(N1CC1)N1CC1)(N1CC1)N1CC1	/	/	.	.	?	/
CCOP(=O)(Cc1cc(C(C)=O)c(C)o1)OCC	8.91µM	.	.	?	.	?
CCCC[N+]12C3CC(C(CC)[C@H]1O)[C@@H]1C(O)C4(C[C@@H]12)c1ccccc1N(C)C34 (stereo not given in full)	/	/	/	/	/	.
O=C(Nc1ccc2c(c1)OCO2)c1cccn(Cc2ccc(F)cc2)c1=O	?	?	.	/	.	/
O=C(COc1ccc2ccccc2c1)N1CCN(C2CCN(Cc3ccccc3)CC2)CC1	.	.	.	.	.	.
S=C(Nc1ccccc1)Nc1cccc(Br)c1	.	.	.	26.7µM	.	.
O=C1NC(=O)C(=O)C(=O)N1	/	/	/	/	/	14µM
CNC(C)Cc1ccc(OC)cc1 (stereo not given)	/	/	/	/	/	.
CN(CCOc1ccc(C=C2C(=O)NC(=O)NC2=O)cc1)c1ccccn1	45µM	.	?	3µM	.	79µM
CCOc1ccc(/C=C2/C(=O)NC(=O)N(CCc3ccc(F)cc3)C2=O)cc1	?	.	.	2.7µM	.	?
O=C1NCCOC(=O)[C@@H](Cc2ccc(F)cc2)CC/C=C/C[C@@H]1CC(=O)N(CCO)Cc1ccccc1	/	/	.	.	.	/
O=C(CCN1CCN(c2ccccc2)CC1)c1ccc(Br)cc1	20µM	?	.	8.44µM	.	.
CC(Oc1cc2oc(=O)c3c(c2cc1Cl)CCCC3)C(=O)NCc1ccccn1 (stereo not given)	?	.	.	23.8µM	.	.
CCCCNC(=O)C1CCCN(Cc2nc(-c3ccc(Cl)cc3)oc2C)C1 (stereo not given)	.	?	.	/	.	/
Cn1cc2c([N+](=O)[O-])cc([N+](=O)[O-])cc2n1	79µM	?	/	/	/	.
Cc1oc(-c2cccc(Cl)c2)nc1CN1CCC(C(=O)NCCCN2CCN(c3ccc(F)cc3)CC2)CC1	?	22µM	.	/	.	/
CCCCCC[C@H]1C(=O)O[C@H](C)[C@H](NC(=O)c2cccc(NC=O)c2O)C(=O)O[C@@H](C)[C@H]1OC(=O)CC(C)C	.[21.5 µM]	/	/	/	/	.
Cn1cnc([N+](=O)[O-])c1Sc1ccc([N+](=O)[O-])cc1	/	.	.	11µM	.	56µM
SMILES	G9a block	BAZ2B block	JMJD2A Tudor inh	PLK1 PBD inh	HP1b chromo inh	Sfp inh
C[C@H](N)C(=O)N[C@@H](C)C(=O)N[C@@H](Cc1ccccc1)C(=O)CCl	15.8µM	/	/	/	/	.
COc1ccc(N2CCN(C(=O)c3cc(=O)[nH]c4ccccc34)CC2)cc1	?	?	.[11.4 µM]	27µM	.	.
CC(C)CN1Cc2cc(-c3cccc(F)c3)ccc2-n2nncc2C1	/	/	/	.	/	/
C[C@@H](N)Cc1cnc[nH]1	?	/	?	.	.	.
CN1CCN(CC#CCOc2ccc(Cl)cc2)CC1	11µM	40µM	7.9µM	.	?	?
CC(=O)O[C@H]1CC[C@@]2(C)C(=CC(=O)C3C2CC[C@@]2(C)C3C[C@H](OC(C)=O)[C@@H]2OC(C)=O)C1 (stereo not given in full)	/	/	.	.	.	/
CCCn1c(=O)n(C)c(=O)c2c(SCC(=O)NC34CC5CC(CC(C5)C3)C4)nc(CC(C)C)nc21	.	.	.	30µM	.	.
COc1ccccc1CNCCc1ccc(F)cc1	.	50.1µM	31.6µM	.	?	.
C[C@@]12CCC(=O)C[C@@H]1CC[C@@H]1[C@@H]2CC[C@]2(C)C(=O)CC[C@@H]12	.[2.33 µM]	/	/	/	/	.
Cn1cc(C(=O)N2CCCCC2)c2ccccc21	.	.	.	.	.	.
O=c1c2ccccc2[nH]c(=S)n1-c1cccnc1	/	.	.	.	.	.
CCOC(=O)[C@]12Cc3cc(C)ccc3[C@H]1N(C)C(=O)c1ccccc12	/	/	/	.	/	/
COc1ccc2c3c1OC1[C@H](O)CCC4[C@@H](C2)N(C)CC[C@]314 (stereo not given in full)	/	/	.	.	.	/
N#Cc1cccc(NC(=O)c2sc3nc4c(cc3c2N)N2CCC4CC2)c1	.	.	.	/	.	/
Cc1cc(OCC(=O)NCc2ccc(S(N)(=O)=O)cc2)c2c3c(c(=O)oc2c1)CCC3	.	.	.	.	.	.
COc1cc2c3cc1Oc1cc(ccc1O)C[C@@H]1c4c(cc(OC)c(O)c4Oc4ccc(cc4)C[C@H]3N(C)CC2)CCN1C	?	44.7µM	?	.	.	.
Cc1nc(C(=O)O)nn1-c1ccc([N+](=O)[O-])cc1	50.1µM	?	.	.	.	.
O=C1NC(=O)N(c2ccc3c(c2)OCO3)C(=O)/C1=C\c1ccc(N2CCCCC2)o1	.	.	.	.	.	.
Oc1ccccc1CN(CCc1ccccc1)Cc1ccccc1	.[0.501 µM]	?	44.7µM	.	.	?
CCCC(=O)c1c(O)[nH]c(=O)[nH]c1=O	.[12.7 µM]	?	18µM	.	.	.
c1coc(CN2Cc3ccccc3-n3nncc3C2)c1	/	/	/	.	/	/
CCCc1nn(C)c2c1C(c1ccncc1)C(C#N)=C(N)O2 (stereo not given)	?	.	.	?	.	.
CC(CO)NC(=O)C1C=C2c3cccc4[nH]cc(c34)C[C@H]2N(C)C1 (stereo not given in full)	.[2.33 µM]	/	/	/	/	.
O=C(NCc1ccco1)C(c1ccco1)N(C(=O)Cn1nnc2ccccc21)c1ccc2c(c1)CCC2 (stereo not given)	/	/	?	.	?	/
COc1ccc(CNCCc2ccc(Cl)cc2)c(OC)c1OC	35.5µM	?	31.6µM	.	?	.

Source: PubChem (National Center for Advancing Translational Sciences (NCATS))
